Screening results from PubChem.
A selection: hits, their analogues and other compounds. The true share with any hit is near 32%.
PostGolgi ctrl: inhibits growth of the yeast control strain. efflux-deficient yeast background strain, growth absorbance A615, 16 h. hit rate 5% among 98,000. AID 738. inhibition, % at 10 µM
PostGolgi yeast: growth inhibition of a yeast mutant, post-Golgi transport screen. post-Golgi transport phenotypic cell assay. inhibition, % at 10 µM. hit rate 0.9% among 98,000. AID 739;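 also: yeast cells grown in 1536-well plates; yeast grown about 18 h at 30C before absorbance read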
CYP2C19 inh: inhibitors of human CYP2C19; hit rate 21% among 96,000; P33261; CYP2C19 Supersomes, luciferin-H EGE luminescence, 30 min; AID 778; inhibition, % at 5 µM;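 active = CYP2C19 inhibition above a set limit at 5 µM in the primary screen, cut at about 50% in these data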
CYP2C9 inh: inhibitors of human CYP2C9; P11712; CYP2C9 Supersomes, luciferin-H conversion, luminescence; inhibition, % at 5 µM; hit rate 20% among 96,000; AID 777;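 active = blocking of liver enzyme CYP2C9 beyond about 50% at 5 µM, limit read from the data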
Target sequence (P11712 whole entry, looked up): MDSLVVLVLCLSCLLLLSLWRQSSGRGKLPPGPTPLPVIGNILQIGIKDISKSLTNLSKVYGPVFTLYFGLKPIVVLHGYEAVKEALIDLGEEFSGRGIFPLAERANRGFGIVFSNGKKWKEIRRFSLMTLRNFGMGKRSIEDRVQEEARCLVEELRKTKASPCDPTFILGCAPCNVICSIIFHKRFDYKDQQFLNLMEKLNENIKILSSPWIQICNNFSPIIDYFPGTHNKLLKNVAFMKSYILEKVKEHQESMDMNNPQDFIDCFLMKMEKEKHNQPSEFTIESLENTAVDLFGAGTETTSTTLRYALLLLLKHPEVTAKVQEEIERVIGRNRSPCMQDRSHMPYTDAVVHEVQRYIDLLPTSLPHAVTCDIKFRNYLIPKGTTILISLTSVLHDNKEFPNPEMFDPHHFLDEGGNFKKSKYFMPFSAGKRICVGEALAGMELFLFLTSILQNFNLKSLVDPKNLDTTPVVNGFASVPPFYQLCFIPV
CYP2C19 activ: increases human CYP2C19 enzyme activity. P33261. recombinant CYP2C19, luciferin-H EGE luminescence; stronger effect = higher value; 0 = fully inhibited enzyme, 1 = untreated enzyme. activation factor at 5 µM. 96,000 tested, under 10 active. AID 1025;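 active = activation factor of at least 2 at 5 µM in the primary screen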
CYP2C9 act: activators of human CYP2C9. AID 1024. activation factor at 5 µM. recombinant CYP2C9, luciferin-H conversion, luminescence; stronger effect = higher value; factor 1 = untreated enzyme, 0 = blocked. hit rate 1.4% among 96,000;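 active = activation factor of 2 or more for CYP2C9 at a 5 µM dose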
Large screens that a line does not name were inactive. Rule as the data show it, unless noted: active = inhibition above about 30%; inactive = the rest.

Cc1cccc(CSC2=CS(=O)(=O)c3ccccc3N2)c1	CYP2C19 inh 53.9, CYP2C9 inh 63.7
O=c1c2ccccc2nc(-c2ccco2)n1Cc1ccccc1	none
COc1ccc(OC)c(/C(O)=C/C(=O)C(=O)Nc2ccccc2OC)c1	none
C=CCc1ccccc1OCC(O)CN1CCN(Cc2ccc3c(c2)OCO3)CC1 (stereo not given)	PostGolgi ctrl 45.1, PostGolgi yeast 99.1
Cc1[nH][nH]c(=O)c1C(c1ccc(-c2ccc(Cl)c(Cl)c2)o1)c1c(C)[nH][nH]c1=O	CYP2C19 inh 59.0
CN(C)S(=O)(=O)N(CC(=O)N1CCOCC1)c1ccccc1	none
Oc1ccc(-c2csc(-c3ccccc3)n2)cc1O	PostGolgi ctrl 59
O=C(Cn1cnc2ccccc2c1=O)N1CCN(Cc2ccc3c(c2)OCO3)CC1	none
O=C(Nc1nc(-c2ccccc2)cs1)C1CCCO1 (stereo not given)	CYP2C19 inh 62, CYP2C9 inh 54
CCOc1cc(CNn2cnnc2)ccc1OCC(=O)NC1CCCCC1	CYP2C9 inh 65
COc1ccc(CNC(=O)Nc2cccs2)cc1OC	none
Cc1cccc2cc(C(c3nnnn3Cc3ccc4c(c3)OCO4)N3CCCC3)c(=O)[nH]c12 (stereo not given)	CYP2C9 inh 50.4
O=C(CN1C(=O)c2cccc3cccc1c23)Nc1ccc(S(=O)(=O)Nc2nccs2)cc1	none
COc1ccc(OC(=O)c2cc(S(=O)(=O)N3CCCC3)ccc2Cl)cc1	none
Cc1oc(/N=C/c2ccc(Cl)cc2Cl)c(C#N)c1C	CYP2C19 inh 71
O=C(CCc1ccc(CCC(=O)c2cccs2)s1)c1cccs1	CYP2C19 inh 89.4, CYP2C9 inh 92.7
COc1ccccc1C(=O)N1CCCC1(C#N)c1ccccc1 (stereo not given)	CYP2C9 inh 89.5
Clc1ccc(CSc2nnc(NC3=NCCCCC3)s2)cc1	CYP2C19 inh 91, CYP2C9 inh 67
Cc1noc(C)c1COC(=O)C1COc2ccccc2O1 (stereo not given)	none
Cc1onc(-c2c(Cl)cccc2Cl)c1C(=O)NCc1ccccn1	none
COc1ccc2c(c1)CCc1cc(C(=O)N3CCN(c4ccc(N5CCOCC5)nn4)CC3)sc1-2	none
CCC(=O)Nc1cc(C(=O)OCC(=O)c2ccccc2Cl)ccc1C	CYP2C9 act 2.1
O=C(Cc1cccs1)NCc1ccncc1	none
O=C(CCC(=O)c1ccc(F)cc1)OC1CCOC1=O (stereo not given)	CYP2C19 inh 78
O=C(Cn1cnc2c(nnn2Cc2ccccc2)c1=O)c1ccc(Cl)cc1	none (no result: CYP2C19 inh, CYP2C9 inh, CYP2C19 activ, CYP2C9 act)
Cc1cc(C)n2nc(-c3cnn(C)c3C(F)(F)F)c(Cl)c2n1	none
CC(NC(=O)OCc1ccccc1)C(=O)OCN1C(=O)c2ccccc2C1=O (stereo not given)	none
O=C(Nc1cccnc1Cl)C1c2ccccc2Oc2ccccc21	CYP2C19 inh 70
COC(=O)c1cc(=O)nc2sc3ccccc3n12	CYP2C9 inh 81.4
O=C(Nc1ccc2oc(=O)ccc2c1)c1cccnc1	none (no result: CYP2C19 inh, CYP2C9 inh, CYP2C19 activ, CYP2C9 act)
CCCCCCOC(=O)CCn1[nH]c(=O)c2ccccc2c1=O	CYP2C19 inh 56, CYP2C9 inh 54
O=c1c2ccccc2nc(-c2ccc(Br)cc2)n1Cc1ccccc1	PostGolgi ctrl 52, CYP2C9 inh 83
CCCCCCCCOC(=O)CCn1[nH]c(=O)c2ccccc2c1=O	CYP2C19 inh 61, CYP2C9 inh 66
CCOc1nnnc2c1sc1nc(N3CCOCC3)c3c(c12)CCCC3	CYP2C19 inh 94, CYP2C9 inh 98
Cc1[nH]c2ccc(OCc3ccccc3)cc2c1CCN1C(=O)OC(C)(C)C1(C)O (stereo not given)	CYP2C19 inh 51
O=C1C(=C(c2ccccc2)c2ccccc2)Nc2ccccc21	CYP2C19 inh 64, CYP2C9 inh 89
Cn1c(CCN2CCCCC2)nc2cc(NS(=O)(=O)c3ccc(Cl)cc3)ccc21	none
COc1ccc(C/C(=N\O)c2ccc(OC)cc2)cc1	CYP2C19 inh 57, CYP2C9 inh 58
O=C(Cc1cn2ccsc2n1)Nc1cccc2cnccc12	none
COc1ccc(CCNC(=O)C2CCCN(S(C)(=O)=O)C2)cc1OC (stereo not given)	none
Cc1cc(S(=O)(=O)N2CCCC2)ccc1OCC(=O)NCc1ccco1	CYP2C9 inh 50
Nc1cccnc1Sc1cc(Cl)c(Cl)cc1Cl	none
CN(Cc1ccccc1)C(=O)c1cccc(N2C(=O)NC3CC2(C)Oc2ccccc23)c1 (stereo not given)	none
COC(=O)C(C)Oc1ccc(=O)[nH]n1 (stereo not given)	none
CCC(=O)Nc1ccc(C(=O)OCc2ccccc2Cl)cc1	CYP2C19 inh 57
Cc1ccc(C2=[N+]([O-])C(C)N(O)C2(C)C)o1 (stereo not given)	none
Cc1ccc(CN2CCN(/N=C/c3cc(Br)ccc3O)CC2)cc1	PostGolgi yeast 74.1
O=C(CCNc1ccc(F)cc1)c1cccc([N+](=O)[O-])c1	CYP2C19 inh 56
COc1ccc(C(=O)N2CCN(Cc3ccccc3C)CC2)cc1OC	none
COc1c(C)cc(Br)cc1C(=O)Nc1cccc(-c2nc3ncccc3o2)c1	PostGolgi ctrl 41, CYP2C19 inh 92, CYP2C9 inh 54
Cc1ccc[n+](C(C)C(=O)Nc2ccc(C)c([N+](=O)[O-])c2)c1 (stereo not given)	none
Fc1ccc(/C=N/n2c(-c3cccs3)n[nH]c2=S)cc1	none
O=C(NCCCn1ccnc1)C1CC2CCC1C2 (stereo not given)	CYP2C19 inh 98, CYP2C9 inh 74
CN(C)c1oc(-c2ccccc2)nc1C#N	none
c1ccc(-c2nc3cc4ccccc4cc3[nH]2)nc1	CYP2C19 inh 80
CCOC(=O)Nc1ccc2c(c1)N(C(=O)OC)c1ccccc1CC2	CYP2C19 inh 70, CYP2C9 inh 85
CCn1cc(C(=O)NCCN(C)CCc2ccccc2)c(=O)c2cc(S(=O)(=O)N(C)C)ccc21	CYP2C9 inh 75
Cc1ccc(-n2c(SCC(=O)OC(C)C)nnc2-c2cnccn2)cc1	none
COc1ccc(/C=N/n2c(SC)nnc(C(C)(C)C)c2=O)c(OC)c1	none
O=C(NCCN1CCc2ccccc2C1)C1CCN(S(=O)(=O)N2CCCCC2)CC1	none
Cc1cc(NC(=O)c2ccc(Cn3nc(C)c(Br)c3C)o2)no1	none
O=C(Nc1cccc(-c2cn3cccnc3n2)c1)c1ccc(Br)o1	PostGolgi ctrl 33, CYP2C9 inh 58
COC(=O)c1ccc(Cl)c(NS(=O)(=O)c2ccc3c(c2)OCCO3)c1	CYP2C19 inh 87
COc1ccc(NC(=O)Cn2nnc(-c3ccccc3NC(=O)C3CC3)n2)cc1	CYP2C19 inh 94.1
N#CCCN(CCC#N)C(=O)COc1ccc(Cl)cc1Cl	none (no result: CYP2C19 inh, CYP2C9 inh, CYP2C19 activ, CYP2C9 act)
